# Results filed as inconclusive are left out. A call without a number means that no potency is given here. Calls of active or inactive are those of the source. Unless noted, calls come from the whole dose curve; as a rule, active = well fitted curve in the direction sought with a large enough effect in the repeat runs; inconclusive = weak or mixed curves; inactive = no such curve, though single readings can be large; an effect the other way counts as inactive or inconclusive.
# Assays:
# [1] = qHTS assay to identify small molecule antagonists of the sonic hedgehog signaling (Shh) pathway (AID 1259369; calls by dose curve; note: nearly all actives have a fitted effect of over 45% in size; note: potency is the fitted concentration of half-maximal effect)
# Procedure, shortened: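 NIH/3T3-derived 3T3Gli1-Luc cells with stably integrated Gli1-Luc reporter were preincubated 4hr at 37 C, then given compounds in DMSO plus Shh conditioned medium and incubated 24hr. Firefly luciferase luminescence read after 30min reagent at room temperature.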
# [2] = molecular target: Estrogen receptor beta (Homo sapiens) (UniProt Q92731); assay: qHTS assay to identify small molecule agonists of the estrogen receptor beta (ER-beta) signaling pathway (AID 1259377; active = well fitted activation curve with a large enough effect in the signal ratio in the repeat runs, not every such curve was filed as active; the % refers to the signal ratio)
# Estrogen receptor beta (Homo sapiens), sequence (Q92731 whole entry, looked up, the tested form may be a part): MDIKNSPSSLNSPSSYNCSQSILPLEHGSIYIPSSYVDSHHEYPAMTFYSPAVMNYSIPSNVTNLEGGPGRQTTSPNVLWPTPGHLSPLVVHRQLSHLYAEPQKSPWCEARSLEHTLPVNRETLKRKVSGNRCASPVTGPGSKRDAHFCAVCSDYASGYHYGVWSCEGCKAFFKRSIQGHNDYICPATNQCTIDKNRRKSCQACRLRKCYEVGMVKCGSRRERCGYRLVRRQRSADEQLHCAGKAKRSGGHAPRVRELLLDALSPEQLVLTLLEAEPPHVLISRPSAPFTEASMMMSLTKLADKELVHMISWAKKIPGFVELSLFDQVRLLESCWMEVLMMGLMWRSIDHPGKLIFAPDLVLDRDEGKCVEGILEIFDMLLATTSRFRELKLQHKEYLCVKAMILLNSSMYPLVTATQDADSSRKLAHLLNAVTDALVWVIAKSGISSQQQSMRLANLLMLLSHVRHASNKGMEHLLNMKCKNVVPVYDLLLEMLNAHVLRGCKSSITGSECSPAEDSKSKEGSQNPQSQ
# Procedure, shortened: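 Agonist mode cell assay in GripTite HEK293T cells expressing an ER-beta fusion that drives beta-lactamase from an Upstream Activator Sequence; 16 hr compound exposure at 37C, then 2 h LiveBLAzer B/G FRET substrate at room temperature, fluorescence read-out.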
# [3] = molecular target: Estrogen receptor beta (Homo sapiens) (UniProt Q92731); assay: qHTS assay to identify small molecule antagonists of the estrogen receptor beta (ER-beta) signaling pathway (AID 1259378; active = well fitted inhibition curve with a large enough effect in the signal ratio in the repeat runs, not every such curve was filed as active; the % refers to the signal ratio)
# Procedure, shortened: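 ER-beta-UAS-bla HEK293T cells in 2% charcoal-stripped FBS medium treated with compound plus 1nM final 17-beta-estradiol for 16 hr at 37C. Beta-lactamase reporter read by FRET substrate fluorescence after 2 hours at room temperature.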
# [4] = qHTS assay to identify small molecule agonists of the androgen receptor (AR) signaling pathway in the presence of an antagonist - cell viability counter screen (AID 1259379); note: series mostly up to about 92 µM; nearly all actives have a fitted effect of over 25% in size
# Procedure, shortened: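 MDA-kb2 human breast carcinoma cells (stable MMTV-luciferase, AR/GR responsive) were seeded 3,000 cells/well, pre-incubated 5 hr at 37C without CO2, then given 3.0uM nilutamide and compounds at 15 concentrations for 16 hr. Viability was read by CellTiter-Fluor fluorescence.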
# [5] = molecular target: Androgen receptor (Homo sapiens) (UniProt P10275); assay: qHTS assay to identify small molecule agonists of the androgen receptor (AR) signaling pathway in the presence of an antagonist (AID 1259381; calls by dose curve; note: nearly all actives have a fitted effect of over 15% in size)
# Androgen receptor (Homo sapiens), sequence (P10275 whole entry, looked up): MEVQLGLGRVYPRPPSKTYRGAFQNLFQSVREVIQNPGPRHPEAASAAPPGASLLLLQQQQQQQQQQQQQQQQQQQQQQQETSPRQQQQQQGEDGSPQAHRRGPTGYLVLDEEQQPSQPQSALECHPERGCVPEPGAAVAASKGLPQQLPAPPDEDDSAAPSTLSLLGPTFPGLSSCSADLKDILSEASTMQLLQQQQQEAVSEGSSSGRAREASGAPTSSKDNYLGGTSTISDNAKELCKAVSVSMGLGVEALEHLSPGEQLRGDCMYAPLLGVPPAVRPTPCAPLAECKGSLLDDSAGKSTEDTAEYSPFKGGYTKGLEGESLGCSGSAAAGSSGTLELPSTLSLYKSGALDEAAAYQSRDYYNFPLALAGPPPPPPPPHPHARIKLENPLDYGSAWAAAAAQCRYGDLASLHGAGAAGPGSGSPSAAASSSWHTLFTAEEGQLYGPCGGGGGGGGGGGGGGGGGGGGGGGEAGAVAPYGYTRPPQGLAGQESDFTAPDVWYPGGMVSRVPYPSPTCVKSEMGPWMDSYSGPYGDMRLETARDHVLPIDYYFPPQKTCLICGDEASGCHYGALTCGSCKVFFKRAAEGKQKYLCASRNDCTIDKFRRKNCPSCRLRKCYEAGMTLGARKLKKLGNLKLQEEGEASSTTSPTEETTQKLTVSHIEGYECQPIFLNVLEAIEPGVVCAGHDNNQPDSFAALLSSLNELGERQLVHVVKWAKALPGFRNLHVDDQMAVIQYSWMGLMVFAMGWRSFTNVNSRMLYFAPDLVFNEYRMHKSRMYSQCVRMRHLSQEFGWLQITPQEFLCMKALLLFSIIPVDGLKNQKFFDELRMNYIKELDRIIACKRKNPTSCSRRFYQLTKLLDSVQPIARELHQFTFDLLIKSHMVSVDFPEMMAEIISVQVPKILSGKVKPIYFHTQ
# Procedure, shortened: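 MDA-kb2 human breast carcinoma cells carrying an MMTV-luciferase reporter (AR- and GR-responsive) were treated with compounds at 15 concentrations plus 3.0uM final nilutamide for 16hr at 37C without CO2; luminescence was read after ONE-Glo addition.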
# [6] = qHTS assay to identify small molecule antagonists of the estrogen receptor beta (ER-beta) signaling pathway - cell viability counter screen (AID 1259382); note: series mostly up to about 92 µM; nearly all actives have a fitted effect of over 55% in size
# Procedure, shortened: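 ER-beta-UAS-bla HEK293T cells (2,000/well, 2% charcoal-stripped FBS) were pre-incubated 6 hr at 37C, then given compound plus 1nM final 17-beta-estradiol for 16 hr. Viability was read in the same wells by CellTiter-Glo luminescence after 30 min at room temperature.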
# [7] = molecular target: Estrogen receptor (Homo sapiens) (UniProt P03372); assay: qHTS assay to identify small molecule agonists of the estrogen receptor alpha (ER-alpha) signaling pathway in the presence of an antagonist (AID 1259383; calls by dose curve; note: top concentration of the series differs between compounds; nearly all actives have a fitted effect of over 15% in size)
# Estrogen receptor (Homo sapiens), sequence (P03372 whole entry, looked up): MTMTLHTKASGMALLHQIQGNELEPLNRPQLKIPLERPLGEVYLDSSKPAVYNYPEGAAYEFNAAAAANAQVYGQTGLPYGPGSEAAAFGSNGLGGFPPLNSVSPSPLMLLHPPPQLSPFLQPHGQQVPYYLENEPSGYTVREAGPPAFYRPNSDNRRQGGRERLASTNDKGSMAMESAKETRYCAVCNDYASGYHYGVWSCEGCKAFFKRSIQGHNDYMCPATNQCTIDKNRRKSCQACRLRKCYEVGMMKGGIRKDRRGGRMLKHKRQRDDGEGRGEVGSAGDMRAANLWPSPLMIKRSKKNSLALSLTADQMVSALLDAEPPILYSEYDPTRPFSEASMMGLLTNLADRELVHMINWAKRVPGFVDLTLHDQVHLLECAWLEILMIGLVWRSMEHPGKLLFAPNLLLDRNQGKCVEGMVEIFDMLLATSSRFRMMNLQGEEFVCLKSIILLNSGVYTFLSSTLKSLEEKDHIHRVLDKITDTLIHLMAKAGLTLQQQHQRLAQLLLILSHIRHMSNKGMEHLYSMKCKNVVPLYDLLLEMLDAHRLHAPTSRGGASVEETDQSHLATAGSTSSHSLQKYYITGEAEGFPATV
# Procedure, shortened: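 VM7Luc4E2 cells (endogenous full-length ER-alpha, 4×ERE-luciferase) were precultured 5 days in phenol red-free medium with 10% charcoal-stripped FBS, given 10.0nM ICI-182,780 (final), then treated with compounds at 15 concentrations for 22hr at 37C; luminescence read with ONE-Glo.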
# [8] = qHTS assay to identify small molecule agonists or antagonists of the thyroid stimulating hormone receptor (TSHR) signaling pathway - wild type cell line counter screen (AID 1259384; calls by dose curve)
# Procedure, shortened: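 Wild-type Hek293 cells, 800/well, 18 h at 37C, then compound with Ro20-1724 for 30 min RT. cAMP by HTRF (cAMP-d2/anti-cAMP cryptate), 1 h RT, fluorescence read. 15 concentrations, triplicates.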
# [9] = molecular target: Thyrotropin receptor (Homo sapiens) (UniProt P16473); assay: qHTS assay to identify small molecule antagonists of the thyroid stimulating hormone receptor (TSHR) signaling pathway (AID 1259385; calls by dose curve; note: nearly all actives have a fitted effect of over 20% in size)
# Thyrotropin receptor (Homo sapiens), sequence (P16473 whole entry, looked up): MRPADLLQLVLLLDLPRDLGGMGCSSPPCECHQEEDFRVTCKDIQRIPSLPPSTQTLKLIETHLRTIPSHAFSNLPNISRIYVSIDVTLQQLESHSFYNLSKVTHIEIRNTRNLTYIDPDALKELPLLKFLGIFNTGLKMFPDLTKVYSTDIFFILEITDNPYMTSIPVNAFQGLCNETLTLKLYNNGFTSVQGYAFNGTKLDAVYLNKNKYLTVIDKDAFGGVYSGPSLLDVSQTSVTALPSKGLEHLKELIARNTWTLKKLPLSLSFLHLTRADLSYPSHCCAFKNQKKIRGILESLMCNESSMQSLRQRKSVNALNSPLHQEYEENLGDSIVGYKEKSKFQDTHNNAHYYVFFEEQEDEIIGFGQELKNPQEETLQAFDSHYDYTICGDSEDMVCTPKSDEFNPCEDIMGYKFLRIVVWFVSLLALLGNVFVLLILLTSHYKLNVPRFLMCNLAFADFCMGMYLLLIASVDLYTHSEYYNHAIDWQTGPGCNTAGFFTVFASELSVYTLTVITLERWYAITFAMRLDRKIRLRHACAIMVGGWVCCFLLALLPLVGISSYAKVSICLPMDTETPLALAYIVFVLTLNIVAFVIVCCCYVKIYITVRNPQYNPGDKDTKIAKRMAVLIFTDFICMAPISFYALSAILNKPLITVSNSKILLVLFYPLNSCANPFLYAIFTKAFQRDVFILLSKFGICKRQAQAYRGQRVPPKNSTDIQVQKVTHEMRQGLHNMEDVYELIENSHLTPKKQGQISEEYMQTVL
# Procedure, shortened: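 TSHR-HEK293 cells (800/well) plated 18 h, then compounds with Ro20-1724 and TSH at 1.5 ng/mL final, 30 min at room temperature. cAMP quantified by HTRF (cAMP-d2/anti-cAMP-cryptate, 1 h); 15 concentrations in triplicate.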
# [10] = qHTS assay to identify small molecule agonists of the estrogen receptor alpha (ER-alpha) signaling pathway in the presence of an antagonist - cell viability counter screen (AID 1259386);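 note: series mostly up to about 92 µM; cells exposed to compounds for 22 h at 37 °C before the viability read; nearly all actives have a fitted effect of over 30% in size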
# Procedure, shortened: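 VM7Luc4E2 cells (endogenous full-length ER-alpha, 4×ERE-luciferase) were held 5 days in phenol red-free medium with 10% charcoal-stripped FBS, plated, then given 10.0nM ICI-182,780 and compounds at 15 concentrations for 22hr at 37C; viability read by CellTiter-Fluor fluorescence.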
# [11] = molecular target: Progesterone receptor (Homo sapiens) (UniProt P06401); assay: qHTS assay to identify small molecule agonists of the progesterone receptor (PR) signaling pathway (AID 1346784; calls by dose curve; note: nearly all actives have a fitted effect of over 30% in size)
# Progesterone receptor (Homo sapiens), sequence (P06401 whole entry, looked up): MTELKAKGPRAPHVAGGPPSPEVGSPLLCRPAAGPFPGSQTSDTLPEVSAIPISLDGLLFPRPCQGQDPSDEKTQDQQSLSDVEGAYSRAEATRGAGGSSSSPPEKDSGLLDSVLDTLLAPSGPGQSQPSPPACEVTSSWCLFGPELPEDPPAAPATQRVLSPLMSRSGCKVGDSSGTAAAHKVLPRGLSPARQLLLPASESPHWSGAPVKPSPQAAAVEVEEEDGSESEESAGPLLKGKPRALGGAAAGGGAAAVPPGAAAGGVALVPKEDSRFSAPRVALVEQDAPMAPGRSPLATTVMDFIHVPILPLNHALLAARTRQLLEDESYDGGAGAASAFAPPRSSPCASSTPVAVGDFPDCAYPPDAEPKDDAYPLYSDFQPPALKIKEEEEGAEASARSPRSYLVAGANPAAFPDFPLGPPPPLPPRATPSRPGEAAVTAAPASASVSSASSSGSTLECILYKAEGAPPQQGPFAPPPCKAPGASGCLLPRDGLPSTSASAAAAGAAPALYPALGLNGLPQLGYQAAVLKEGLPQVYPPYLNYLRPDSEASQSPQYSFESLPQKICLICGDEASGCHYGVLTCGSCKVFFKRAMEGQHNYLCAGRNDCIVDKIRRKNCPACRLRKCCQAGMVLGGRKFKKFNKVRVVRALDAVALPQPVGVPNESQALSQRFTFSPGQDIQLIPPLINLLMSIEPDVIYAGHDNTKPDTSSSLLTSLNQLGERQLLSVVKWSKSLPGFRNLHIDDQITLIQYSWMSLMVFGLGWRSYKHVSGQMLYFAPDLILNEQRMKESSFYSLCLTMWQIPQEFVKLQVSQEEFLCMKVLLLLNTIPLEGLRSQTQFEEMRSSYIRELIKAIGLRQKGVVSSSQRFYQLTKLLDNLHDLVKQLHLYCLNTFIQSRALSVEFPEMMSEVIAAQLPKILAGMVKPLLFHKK
# Procedure, shortened: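 Cells (PR-UAS-bla HEK 293T, GripTite) were plated in assay medium containing 2% charcoal-stripped FBS and incubated 6 hr. Test compounds in DMSO were added for 16 hr at 37C. FRET substrate was then loaded for 2 hr at room temperature before fluorescence reading.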
# [12] = qHTS assay to identify small molecule antagonists of the progesterone receptor (PR) signaling pathway - cell viability counter screen (AID 1346798); note: series mostly up to about 92 µM; nearly all actives have a fitted effect of over 50% in size
# Procedure, shortened: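 Counter screen for cytotoxicity: viability of PR-UAS-bla HEK293T cells was measured with CellTiter-Glo luminescence following 16 hr compound exposure in the presence of R5020.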
# [13] = qHTS assay to identify small molecule agonists of the progesterone receptor (PR) signaling pathway - cell viability counter screen (AID 1346799; calls by dose curve; note: nearly all actives have a fitted effect of over 45% in size)
# Procedure, shortened: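 Cells (PR-UAS-bla HEK293T) are plated at 3,000/well in 2% charcoal-stripped FBS medium, rested 6 hr, dosed and incubated 16 hr at 37C. CellTiter-Glo is then added and luminescence measured after 30 min at room temperature.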
# [14] = qHTS assay to identify small molecule antagonists of the TGF-beta/Smad signaling pathway - cell viability counter screen (AID 1346824); note: nearly all actives have a fitted effect of over 50% in size
# Procedure, shortened: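 SBE-bla HEK 293T cells, incubated overnight, then compound plus 0.25 ng/mL TGF-beta1 (stock added) for 5 hr at 37 C. Viability was read in the same wells by CellTiter-Glo luminescence after 30 min at room temperature.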
# [15] = qHTS assay to identify small molecule agonists of the TGF-beta/Smad signaling pathway - cell viability counter screen (AID 1346829); note: top concentration of the series differs between compounds; nearly all actives have a fitted effect of over 45% in size
# Procedure, shortened: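 Here the cytotoxicity of library compounds is measured in SBE-bla HEK 293T cells treated for 5 hr, using CellTiter-Glo added to wells already read for the beta-lactamase reporter.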
# [16] = molecular target: Thyrotropin-releasing hormone receptor (Homo sapiens) (UniProt P34981); assay: qHTS assay to identify small molecule antagonists of the thyrotropin-releasing hormone receptor (TRHR) signaling pathway (AID 1346877; active = well fitted inhibition curve with a large enough effect in the repeat runs, not every such curve was filed as active; note: series mostly up to about 51 µM)
# Thyrotropin-releasing hormone receptor (Homo sapiens), sequence (P34981 whole entry, looked up): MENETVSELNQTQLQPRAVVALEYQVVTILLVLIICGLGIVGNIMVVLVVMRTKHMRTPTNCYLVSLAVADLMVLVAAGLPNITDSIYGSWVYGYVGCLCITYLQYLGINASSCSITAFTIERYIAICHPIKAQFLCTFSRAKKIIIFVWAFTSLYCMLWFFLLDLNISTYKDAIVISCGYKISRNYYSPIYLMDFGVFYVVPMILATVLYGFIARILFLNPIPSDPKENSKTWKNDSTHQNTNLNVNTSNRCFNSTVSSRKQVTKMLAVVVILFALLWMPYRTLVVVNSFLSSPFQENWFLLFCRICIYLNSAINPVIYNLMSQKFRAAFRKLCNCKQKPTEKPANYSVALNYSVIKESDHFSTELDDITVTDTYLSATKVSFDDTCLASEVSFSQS
# Procedure, shortened: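 TRHR-expressing HEK293 cells were seeded, cultured 18 h at 37 °C, then loaded with calcium dye for 2 h. Compounds were pre-incubated 5 min at room temperature before 1 nM TRH (final) was added, and kinetic fluorescence was recorded for 3 min.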
# [17] = molecular target: Thyrotropin-releasing hormone receptor (Homo sapiens) (UniProt P34981); assay: qHTS assay to identify small molecule agonists of the thyrotropin-releasing hormone receptor (TRHR) signaling pathway (AID 1346891; calls by dose curve; note: series mostly up to about 58 µM)
# Procedure, shortened: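 Cells: TRHR-Hek293, seeded and incubated 18 h. Dye loading: 2 h at 37 °C. Compound added from DMSO stock by pin tool. Read-out: kinetic calcium fluorescence over 3 min.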
# [18] = qHTS assay to identify small molecule agonists of the estrogen receptor beta (ER-beta) signaling pathway - cell viability counter screen (AID 1259380); note: nearly all actives have a fitted effect of over 30% in size
# Procedure, shortened: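 ER-beta-UAS-bla HEK293T cells in medium with 2% charcoal-stripped FBS were preincubated 6 hr at 37C, dosed with compound in DMSO for 16 hr, then after the bla read, CellTiter-Glo was added for 30 min at room temperature; luminescence recorded.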
# [19] = qHTS assay to identify small molecule agonists of the TGF-beta/Smad signaling pathway (AID 1346859; active = well fitted activation curve with a large enough effect in the signal ratio in the repeat runs, not every such curve was filed as active; the % refers to the signal ratio; note: series mostly up to about 77 µM)
# Procedure, shortened: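 Reporter line: HEK 293T with stably integrated SBE-controlled beta-lactamase. Compound exposure lasts 5 hr at 37 C and 5% CO2; substrate loading follows for 2 hr at room temperature, with emission read at 460 and 530 nm.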
# [20] = molecular target: Progesterone receptor (Homo sapiens) (UniProt P06401); assay: qHTS assay to identify small molecule antagonists of the progesterone receptor (PR) signaling pathway (AID 1346795; active = well fitted inhibition curve with a large enough effect in the signal ratio in the repeat runs, not every such curve was filed as active; the % refers to the signal ratio)
# Procedure, shortened: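 Antagonist mode: compounds tested against 1 nM (final) promegestone stimulation in HEK293T cells expressing PR-UAS-bla reporter, 16 hr at 37C, 5% CO2; beta-lactamase activity detected via B/G FRET substrate after 2 hr at room temperature.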
Compound,Potency [1],Potency [2],Potency [3],Potency [4],outcome [5],Potency [6],Potency [7],Potency [8],Potency [9],Potency [10],Potency [11],Potency [12],Potency [13],Potency [14],Potency [15],Potency [16],outcome [17],Potency [18],Potency [19],Potency [20]
OCC(O)CS (stereo unspecified),inactive,inactive,inactive,inactive,inactive,inactive,inactive,inactive,inactive,inactive,inactive,inactive,inactive,inactive,inactive,inactive,inactive,,,
OCCOCCOCCOCCOCCO,inactive,inactive,inactive,inactive,,inactive,,inactive,inactive,inactive,inactive,inactive,inactive,inactive,inactive,inactive,inactive,inactive,inactive,
OCc1ccc(Cl)cc1Cl,inactive,inactive,inactive,inactive,,inactive,,,,inactive,inactive,inactive,,inactive,inactive,inactive,inactive,,inactive,
Cc1cc(CC(=O)O)n(C)c1C(=O)c1ccc(Cl)cc1,inactive,inactive,inactive,inactive,,inactive,,inactive,inactive,inactive,inactive,inactive,,inactive,inactive,inactive,inactive,,,
CC(=O)OCc1ccc2c(c1)OCO2,inactive,inactive,inactive,inactive,,inactive,,inactive,inactive,inactive,inactive,inactive,,inactive,inactive,inactive,inactive,inactive,,
CC(COCC(C)OC(=O)c1ccccc1)OC(=O)c1ccccc1 (stereo unspecified),inactive,inactive,inactive,inactive,,inactive,,inactive,inactive,inactive,inactive,inactive,inactive,inactive,inactive,inactive,inactive,,,
Nc1cccc(C(F)(F)F)c1,inactive,inactive,inactive,inactive,,inactive,inactive,inactive,inactive,inactive,inactive,inactive,inactive,,inactive,inactive,inactive,inactive,inactive,inactive
CC(C)=CCC/C(C)=C/C=O,inactive,inactive,inactive,inactive,,inactive,inactive,inactive,inactive,inactive,inactive,inactive,,inactive,inactive,,,,inactive,inactive
COC(=O)/C=C\C(=O)OC,inactive,inactive,inactive,inactive,,inactive,,inactive,inactive,inactive,inactive,inactive,,,inactive,inactive,inactive,,inactive,inactive
CN=C(NC#N)NCCSCc1nc[nH]c1C,inactive,inactive,inactive,inactive,,inactive,inactive,inactive,inactive,inactive,inactive,inactive,inactive,inactive,inactive,inactive,inactive,inactive,,inactive
CC/C=C(\C(=O)N[C@@H]1C(=O)N2C(C(=O)OCOC(=O)C(C)(C)C)=C(COC(N)=O)CS[C@H]12)c1csc(N)n1,inactive,inactive,inactive,inactive,,inactive,inactive,inactive,inactive,inactive,inactive,inactive,inactive,inactive,inactive,inactive,inactive,inactive,inactive,
Cc1ccncc1,inactive,inactive,inactive,inactive,,inactive,inactive,inactive,inactive,inactive,inactive,inactive,inactive,,inactive,inactive,inactive,,,inactive
C=C(C)CC(C)(C)C,inactive,inactive,inactive,inactive,,inactive,,inactive,inactive,inactive,inactive,inactive,,inactive,inactive,inactive,inactive,,inactive,inactive
Cc1cc(C)cc(O)c1,1.09 µM (active),inactive,inactive,inactive,,inactive,inactive,inactive,inactive,inactive,inactive,inactive,inactive,inactive,inactive,inactive,inactive,inactive,,
CS(=O)(=O)c1ccc(Cl)cc1,inactive,inactive,inactive,inactive,,inactive,,inactive,inactive,inactive,inactive,inactive,inactive,,inactive,,,inactive,,inactive
C=CC(=O)NCOCCCC,inactive,inactive,inactive,inactive,,inactive,inactive,,,inactive,inactive,inactive,inactive,inactive,inactive,inactive,inactive,,,
O=C(Cl)c1ccc(C(=O)Cl)cc1,inactive,inactive,inactive,inactive,,inactive,inactive,inactive,inactive,inactive,inactive,inactive,inactive,inactive,inactive,inactive,inactive,inactive,inactive,inactive
